9 sequences from article PMC4081100, “A DNA-binding-site landscape and regulatory network analysis for NAC transcription factors in Arabidopsis thaliana” can be followed below.

Holding throughout (experiment): universal protein binding microarray (PBM); transcription factors of Arabidopsis thaliana; high values mean tight binding
One assay has as its target T1, GST-ANAC092(1-176) (Arabidopsis thaliana, UniProt Q9FKA0 1-176).
T1 sequence: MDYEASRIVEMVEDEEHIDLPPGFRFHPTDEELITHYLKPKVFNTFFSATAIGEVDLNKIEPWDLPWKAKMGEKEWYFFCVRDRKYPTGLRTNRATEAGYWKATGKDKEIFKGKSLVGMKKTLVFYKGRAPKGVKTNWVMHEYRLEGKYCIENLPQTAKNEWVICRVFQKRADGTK
To be noted: protein: recombinant; tags: GST; chain copies: 2; dsDNA, one strand shown. An outline of the steps: (§1)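 GST-tagged proteins (NAC-domain, full-length or DNA-binding-domain) were induced in cells, with zinc acetate supplied for zinc-finger proteins, then purified on glutathione–Sepharose 4B. Each was tested in duplicate at 200 to 500 nM final on custom all-10-mer Agilent 4 × 180K arrays rendered double-stranded by primer extension. The binding value is the normalised enrichment score (E-score) across gapped and ungapped 8-mers.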

Another assay has as its target T2, GST-ANAC019 NAC domain (Arabidopsis thaliana, UniProt Q9C932 14-162).
T2 sequence: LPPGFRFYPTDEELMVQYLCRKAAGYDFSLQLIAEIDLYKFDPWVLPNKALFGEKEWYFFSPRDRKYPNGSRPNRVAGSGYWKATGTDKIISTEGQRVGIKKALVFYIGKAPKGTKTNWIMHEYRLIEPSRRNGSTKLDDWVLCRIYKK
To be noted: protein: recombinant; tags: GST; chain copies: 2; dsDNA, one strand shown. A digest of the protocol:
as §1

The target of assay [1] is T3, GST-ANAC092(1-285) full length (Arabidopsis thaliana, UniProt Q9FKA0 1-285).
T3 sequence: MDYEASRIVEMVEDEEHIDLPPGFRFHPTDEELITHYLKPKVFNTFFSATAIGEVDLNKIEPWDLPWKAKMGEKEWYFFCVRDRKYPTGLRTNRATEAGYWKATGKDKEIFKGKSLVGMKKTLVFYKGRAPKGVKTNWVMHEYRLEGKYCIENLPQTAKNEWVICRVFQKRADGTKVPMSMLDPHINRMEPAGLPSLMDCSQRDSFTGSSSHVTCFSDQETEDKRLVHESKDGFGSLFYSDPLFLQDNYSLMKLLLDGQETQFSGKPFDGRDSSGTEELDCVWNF
To be noted: protein: recombinant; tags: GST; chain copies: 2; dsDNA, one strand shown. A digest of the protocol: as §1

The target in a further assay is T4, GST-NST2(1-184) (Arabidopsis thaliana, UniProt Q9M274 1-184).
T4 sequence: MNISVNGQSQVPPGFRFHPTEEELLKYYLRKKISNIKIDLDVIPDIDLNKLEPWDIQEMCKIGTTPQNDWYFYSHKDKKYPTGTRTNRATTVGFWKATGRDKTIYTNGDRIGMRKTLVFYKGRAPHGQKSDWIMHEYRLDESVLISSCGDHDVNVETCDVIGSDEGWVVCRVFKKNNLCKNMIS
To be noted: protein: recombinant; tags: GST; chain copies: 2; dsDNA, one strand shown. A digest of the protocol: as §1

In another assay the target is T5, GST-SND1(1-203) (Arabidopsis thaliana, UniProt Q9LPI7 1-203).
T5 sequence: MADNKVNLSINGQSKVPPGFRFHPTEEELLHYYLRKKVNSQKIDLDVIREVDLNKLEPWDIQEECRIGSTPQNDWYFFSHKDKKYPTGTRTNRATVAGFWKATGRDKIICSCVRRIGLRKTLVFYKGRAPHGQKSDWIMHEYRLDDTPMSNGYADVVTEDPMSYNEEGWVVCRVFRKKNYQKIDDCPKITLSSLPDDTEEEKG
To be noted: protein: recombinant; tags: GST; chain copies: 2; dsDNA, one strand shown. A digest of the protocol:
as §1

A further assay deals with T6, GST-VND7 NAC domain (Arabidopsis thaliana, UniProt Q9C8W9 9-158).
T6 sequence: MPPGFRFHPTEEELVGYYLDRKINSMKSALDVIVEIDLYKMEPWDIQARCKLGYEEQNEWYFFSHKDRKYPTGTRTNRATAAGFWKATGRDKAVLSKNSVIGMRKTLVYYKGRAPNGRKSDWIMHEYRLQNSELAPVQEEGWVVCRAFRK
To be noted: protein: recombinant; tags: GST; chain copies: 2; dsDNA, one strand shown. A digest of the protocol: as §1

A further assay concerns the target GST-WRKY1(266-371) (Arabidopsis thaliana, UniProt Q9SI37 266-371). To be noted: protein: recombinant; tags: GST; dsDNA, one strand shown. An outline of the steps:
as §1

The target in another assay is T7, GST-ATAF1 NAC domain (Arabidopsis thaliana, UniProt Q39013 7-158).
T7 sequence: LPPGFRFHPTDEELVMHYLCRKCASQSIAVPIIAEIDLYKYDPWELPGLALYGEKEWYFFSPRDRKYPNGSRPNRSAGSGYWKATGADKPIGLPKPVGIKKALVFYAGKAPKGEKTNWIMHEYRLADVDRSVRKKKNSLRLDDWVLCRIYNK
To be noted: protein: recombinant; tags: GST; chain copies: 2; dsDNA, one strand shown. An outline of the steps: as §1

In a further assay the target is T8, GST-NTL8 NAC domain (Arabidopsis thaliana, UniProt Q9XIN7 14-156).
T8 sequence: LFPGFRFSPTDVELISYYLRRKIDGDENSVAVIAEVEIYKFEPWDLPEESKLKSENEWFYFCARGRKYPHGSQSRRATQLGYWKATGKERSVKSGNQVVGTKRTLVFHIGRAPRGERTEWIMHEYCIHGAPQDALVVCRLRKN
To be noted: protein: recombinant; tags: GST; chain copies: 2; dsDNA, one strand shown. A digest of the protocol: as §1

The target in the next assay is GST-NTL6(1-168) (Arabidopsis thaliana, UniProt Q9SCK6 1-168). To be noted: protein: recombinant; tags: GST; chain copies: 2; dsDNA, one strand shown. A digest of the protocol:
as §1

The next assay concerns the target T9, GST-VND3 NAC domain (Arabidopsis thaliana, UniProt Q9FH59 12-162).
T9 sequence: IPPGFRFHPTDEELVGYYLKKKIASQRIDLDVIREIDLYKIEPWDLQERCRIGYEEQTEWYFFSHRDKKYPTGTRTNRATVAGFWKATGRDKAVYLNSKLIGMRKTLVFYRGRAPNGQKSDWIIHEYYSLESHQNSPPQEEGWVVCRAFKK
To be noted: protein: recombinant; tags: GST; chain copies: 2; dsDNA, one strand shown. An outline of the steps:
as §1

Another assay concerns the target T10, GST-ANAC055(1-171) (Arabidopsis thaliana, UniProt Q9LDY8 1-171).
T10 sequence: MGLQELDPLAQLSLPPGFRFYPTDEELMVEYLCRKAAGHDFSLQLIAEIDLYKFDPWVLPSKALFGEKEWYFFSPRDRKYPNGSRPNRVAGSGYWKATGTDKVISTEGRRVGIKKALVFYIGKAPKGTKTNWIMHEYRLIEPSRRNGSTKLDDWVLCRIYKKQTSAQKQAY
To be noted: protein: recombinant; tags: GST; chain copies: 2; dsDNA, one strand shown. An outline of the steps: as §1

Sequence of GST-NTL6(1-168) (Q9SCK6 1-168): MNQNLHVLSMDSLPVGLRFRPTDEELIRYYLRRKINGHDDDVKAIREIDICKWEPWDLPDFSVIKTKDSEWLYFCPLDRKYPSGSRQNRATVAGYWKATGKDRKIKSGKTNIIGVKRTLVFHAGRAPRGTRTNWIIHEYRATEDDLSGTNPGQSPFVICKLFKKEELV
Sequence of GST-WRKY1(266-371) (Q9SI37 266-371): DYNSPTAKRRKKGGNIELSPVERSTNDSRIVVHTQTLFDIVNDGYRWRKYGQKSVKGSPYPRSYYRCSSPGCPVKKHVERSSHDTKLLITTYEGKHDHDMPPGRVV

On to ACGCGACC, for which the binding signal in the assay with GST-ANAC092(1-176) was found to be 0.283 E-score; with GST-ANAC019 NAC domain, 0.0639 E-score; in [1] it was 0.423 E-score; with GST-NST2(1-184), 0.0828 E-score; with GST-SND1(1-203), 0.367 E-score; in the assay with GST-VND7 NAC domain, 0.0778 E-score. In addition, the binding signal in the assay with GST-WRKY1(266-371) was 0.342 E-score.
Regarding GTCAAAAA, the binding signal in the assay with GST-ANAC092(1-176) stood at 0.114 E-score; in the assay with GST-ANAC019 NAC domain it was 0.0995 E-score; with GST-ATAF1 NAC domain, 0.154 E-score; in [1] it was 0.0617 E-score; in the assay with GST-NST2(1-184), 0.121 E-score; with GST-NTL8 NAC domain, 0.0654 E-score. In addition, the binding signal is 0.216 E-score with GST-SND1(1-203), 0.0546 E-score in the assay with GST-VND7 NAC domain and 0.442 E-score in the assay with GST-WRKY1(266-371).
For TGAAGTCA, the binding signal with GST-NTL6(1-168) stood at 0.229 E-score; in assay [1] it was 0.133 E-score; in the assay with GST-NST2(1-184), 0.0789 E-score; with GST-NTL8 NAC domain, 0.165 E-score; with GST-SND1(1-203) it was 0.196 E-score; with GST-VND3 NAC domain, 0.0873 E-score. Further, in the assay with GST-WRKY1(266-371), the binding signal came to 0.426 E-score.
Consider TGACTCAA, for which the binding signal in the assay with GST-NTL6(1-168) was determined as 0.118 E-score; with GST-ATAF1 NAC domain it was 0.0764 E-score; in assay [1], 0.131 E-score; with GST-SND1(1-203), 0.0975 E-score; in the assay with GST-VND3 NAC domain, 0.113 E-score; in the assay with GST-WRKY1(266-371), 0.419 E-score.
For the sequence ACACGCCT, the binding signal in the assay with GST-ANAC092(1-176) came out at 0.319 E-score; with GST-ANAC019 NAC domain, 0.189 E-score; with GST-ANAC055(1-171), 0.173 E-score; with GST-ATAF1 NAC domain it was 0.212 E-score; in assay [1] it was 0.411 E-score; with GST-SND1(1-203), 0.0623 E-score. Further, the binding signal with GST-VND3 NAC domain was determined as 0.0938 E-score.
In the case of CAGGGAAA, the binding signal with GST-ANAC092(1-176) is 0.141 E-score; with GST-NTL6(1-168) it was 0.0693 E-score; with GST-ANAC019 NAC domain it was 0.115 E-score; in assay [1] it was 0.102 E-score; with GST-NTL8 NAC domain, 0.407 E-score; with GST-SND1(1-203), 0.0967 E-score. Also, the binding signal with GST-VND3 NAC domain was 0.0593 E-score.
For CCGTCAAA, the binding signal was found to be 0.164 E-score in the assay with GST-ANAC019 NAC domain, 0.148 E-score with GST-SND1(1-203), 0.0953 E-score with GST-VND3 NAC domain and 0.409 E-score with GST-WRKY1(266-371).
As to CCACGCTA, the binding signal with GST-ANAC092(1-176) was 0.405 E-score; with GST-ANAC019 NAC domain it was 0.155 E-score; in assay [1], 0.432 E-score; with GST-NST2(1-184) it was 0.219 E-score; with GST-NTL8 NAC domain, 0.0925 E-score; in the assay with GST-SND1(1-203) it was 0.329 E-score. In the assay with GST-VND3 NAC domain, the binding signal came to 0.0665 E-score.
For CTTGACTA, the binding signal in the assay with GST-ANAC019 NAC domain is 0.0925 E-score; with GST-ANAC055(1-171) it was 0.0781 E-score; in the assay with GST-ATAF1 NAC domain it was 0.142 E-score; with GST-NST2(1-184), 0.0888 E-score; with GST-NTL8 NAC domain, 0.0949 E-score; with GST-SND1(1-203) it was 0.0644 E-score. Also, the binding signal with GST-VND3 NAC domain is 0.159 E-score; with GST-WRKY1(266-371), 0.462 E-score.
